# According to PubChem BioAssay (EPA / NIEHS):
# “And” between values parts separate entries of the source, which are not always exact repeats. Identical values can stand only once. Inconclusive results are not listed. A structure can be active in one record and inactive in another. The source made the active and inactive calls. The calls were made as follows, unless noted: active = hit-call score of the fitted dose curve at least 0.9, where 1 is the maximum; inactive = score below 0.9.
# Tests used:
# [1] = read-out: Nuclear factor erythroid 2-related factor 2 (Homo sapiens) (UniProt Q16236); experiment: LTEA_HepaRG_NFE2L2: Life Technologies and Expression Analysis (LTEA) Assay for Nuclear factor erythroid 2-related factor 2 (NFE2L2) Transcription Factor using HepaRG (AID 2283527); conditions: mRNA level, 48 h; actives raise or lower the signal;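 as to outcome: TaqMan qRT-PCR transcript level normalised to ACTB GAPDH and POLR2A housekeeping genes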
# Procedure, shortened: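 Differentiated human HepaRG cells, serum-free induction medium, exposed 48 h in duplicate to eight half-log concentrations up to 100 uM in 0.5% DMSO. NFE2L2 mRNA by Fluidigm TaqMan qRT-PCR, normalised to ACTB, GAPDH, POLR2A; bidirectional change versus DMSO.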
# [2] = read-out: Signal transducer and activator of transcription 3 (Homo sapiens) (UniProt P40763); experiment: LTEA_HepaRG_STAT3: Life Technologies and Expression Analysis (LTEA) Assay for Signal transducer and activator of transcription (STAT3) using HepaRG (AID 2283529); conditions: mRNA level, 48 h; actives raise or lower the signal
# Procedure, shortened: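 Differentiated HepaRG cells, serum-free induction medium, dosed 48 h in duplicate, 8 half-log concentrations from 100 uM in 0.5% DMSO. STAT3 mRNA by qRT-PCR, normalised to ACTB, GAPDH, POLR2A; bidirectional fit versus DMSO.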
# [3] = read-out: solute carrier (SLCO1B1), SLCO1B1 (gene 10599); experiment: LTEA_HepaRG_SLCO1B1: Life Technologies and Expression Analysis (LTEA) Assay for solute carrier (SLCO1B1) using HepaRG (AID 2283530); conditions: mRNA level, 48 h; actives raise or lower the signal
# Procedure, shortened: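 Gain or loss of SLCO1B1 mRNA is fitted against the 0.5% DMSO vehicle in human HepaRG liver cells treated 48 h at up to 100 uM in half-log steps. Expression comes from qRT-PCR normalized to endogenous controls.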
# [4] = read-out: sulfotransferase 2A1 (SULT2A1), SULT2A1 (gene 6822); experiment: LTEA_HepaRG_SULT2A1: Life Technologies and Expression Analysis (LTEA) Assay for sulfotransferase 2A1 (SULT2A1) using HepaRG (AID 2283531); conditions: mRNA level, 48 h; actives raise or lower the signal
# Procedure, shortened: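 Cells were plated and cultured 48 h, switched to serum-free induction medium, then dosed in duplicate for 48 h (8 concentrations, max 100 uM). RNA was isolated and SULT2A1 expression measured by qRT-PCR; gain or loss of signal fitted relative to DMSO.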
# [5] = read-out: Transforming Growth Factor (TGFA), TGFA (gene 7039); experiment: LTEA_HepaRG_TGFA: Life Technologies and Expression Analysis (LTEA) Assay for Transforming Growth Factor (TGFA) using HepaRG (AID 2283532); conditions: mRNA level, 48 h; actives raise or lower the signal
# Procedure, shortened: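 Differentiated HepaRG cells exposed 48 hours in serum-free induction medium, 0.5% DMSO vehicle, 8-point half-log series from 100 uM, in duplicate. TGFA mRNA by TaqMan qRT-PCR, normalised to ACTB, GAPDH, POLR2A; bidirectional fit versus DMSO.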
# TIMP1, TIMP1 (gene 7076) = experiment: LTEA_HepaRG_TIMP1: Life Technologies and Expression Analysis (LTEA) Assay for TIMP1 using HepaRG (AID 2283534); conditions: mRNA level, 48 h; actives raise or lower the signal;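 also: TaqMan qRT-PCR signal normalized to ACTB GAPDH and POLR2A housekeeping genes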
# Procedure, shortened: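 We dosed human liver HepaRG cultures for 48 hours with up to 100 uM test chemical and measured TIMP1 expression by qRT-PCR. Activity in either direction is fitted relative to the 0.5% DMSO vehicle.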
# [6] = read-out: Tumor necrosis factor receptor 1 (TNFRSF1A), TNFRSF1A (gene 7132); experiment: LTEA_HepaRG_TNFRSF1A: Life Technologies and Expression Analysis (LTEA) Assay for Tumor necrosis factor receptor 1 (TNFRSF1A) using HepaRG (AID 2283535); conditions: mRNA level, 48 h; actives raise or lower the signal
# Procedure, shortened: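 Expression of TNFRSF1A in human HepaRG liver cells was measured by qRT-PCR 48 h after chemical dosing (maximum 100 uM). Bidirectional curve fitting used 0.5% DMSO as baseline.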
# [7] = read-out: Thyroid Hormone Responsive (THRSP), THRSP (gene 7069); experiment: LTEA_HepaRG_THRSP: Life Technologies and Expression Analysis (LTEA) Assay for Thyroid Hormone Responsive (THRSP) using HepaRG (AID 2283536); conditions: mRNA level, 48 h; actives raise or lower the signal
# Procedure, shortened: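 Differentiated HepaRG cells treated 48 h in serum-free induction medium with 8 half-log concentrations up to 100 uM (0.5% DMSO), duplicates. THRSP mRNA by TaqMan qRT-PCR normalised to ACTB, GAPDH, POLR2A; bidirectional fit versus DMSO.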
# [8] = read-out: Cellular tumor antigen p53 (Homo sapiens) (UniProt P04637); experiment: LTEA_HepaRG_TP53: Life Technologies and Expression Analysis (LTEA) Assay for Tumor Protein P53 (TP53) using HepaRG (AID 2283537); conditions: mRNA level, 48 h; actives raise or lower the signal
# Procedure, shortened: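 Read-out is TP53 transcript level by microfluidic qRT-PCR, normalised to three housekeeping genes and fitted bidirectionally against DMSO. Human HepaRG cells received compounds for 48 h, highest concentration 100 uM.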
# [9] = read-out: UDP glucuronosyltransferase (UGT1A1), UGT1A1 (gene 54658); experiment: LTEA_HepaRG_UGT1A1: Life Technologies and Expression Analysis (LTEA) Assay for UDP glucuronosyltransferase (UGT1A1) using HepaRG (AID 2283538); conditions: mRNA level, 48 h; actives raise or lower the signal
# Procedure, shortened: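 Readout is UGT1A1 transcript level by qRT-PCR, normalized to three housekeeping genes, after 48 h chemical treatment of HepaRG cells. Concentrations ran from 100 uM down in half-log steps with 0.5% DMSO, and gain or loss relative to DMSO was fitted.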
# [10] = read-out: UDP glucuronosyltransferase (UGT1A6), UGT1A6 (gene 54578); experiment: LTEA_HepaRG_UGT1A6: Life Technologies and Expression Analysis (LTEA) Assay for UDP glucuronosyltransferase (UGT1A6) using HepaRG (AID 2283539); conditions: mRNA level, 48 h; actives raise or lower the signal
# Procedure, shortened: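 Endpoint is UGT1A6 transcript induction or loss in a human liver cell line, quantified by TaqMan qRT-PCR 48 h after dosing. Concentrations ran from 100 uM downward in half-log steps in 0.5% DMSO; activity was fitted in both directions versus vehicle.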
# [11] = LTEA_HepaRG_LDH_cytotoxicity: Cytotoxicity Assessment in the Life Technologies and Expression Analysis (LTEA) Assay (AID 2283563; active = hit-call score of the fitted dose curve at least 0.9, where 1 is the maximum;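 as to AC50: LDH activity released into spent culture medium as a marker of cell death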)
# Procedure, shortened: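 Human HepaRG hepatic cells are treated with test chemicals for 48 h at up to 100 uM in 0.5% DMSO. Cytotoxicity is scored from medium LDH against the vehicle control.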
# [12] = TOX21_p53_BLA_p2_viability: Viability Assessment in the Tox21 HCT-116 p53 Agonism Beta-lactamase Assay, Phase 2 (AID 2283591; active = hit-call score of the fitted dose curve at least 0.9, where 1 is the maximum;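 also: compound exposure lasted 16 h at 37 °C; actives lower the ATP signal meaning cytotoxicity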)
# Procedure, shortened: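 HCT116 p53-bla cells, 4000/well, dosed after 5 h plating (217-fold dilution of DMSO stocks) and incubated 16 h at 37C. Viability taken as cellular ATP by CellTiter-Glo luminescence after 30 min RT; signal loss marks cytotoxicity.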
# [13] = molecular target: Cellular tumor antigen p53 (Homo sapiens) (UniProt P04637); experiment: TOX21_p53_BLA_p2_ratio: Tox21 HCT-116 p53 Agonism Beta-lactamase Assay, Ratio, Phase 2 (AID 2283592; active = hit-call score of the fitted dose curve at least 0.9, where 1 is the maximum)
# Procedure, shortened: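 An inducible beta-lactamase reporter in HCT116 cells signals p53 pathway activation. After 16 h chemical exposure at 37C, cells load CCF4-AM substrate for 2 h at room temperature; activity is the cleaved/uncleaved emission ratio relative to DMSO.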
# [14] = TOX21_p53_BLA_p3_viability: Viability Assessment in the Tox21 HCT-116 p53 Agonism Beta-lactamase Assay, Phase 3 (AID 2283593; active = hit-call score of the fitted dose curve at least 0.9, where 1 is the maximum;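 also: cells exposed to compound for 16 h before reading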)
# Procedure, shortened: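 HCT116 cells, 4000/well, dosed 5 h after plating by pin transfer (217-fold dilution from DMSO stock) and incubated 16 h at 37C, 5% CO2. Viability read as ATP luminescence with CellTiter-Glo after 30 min at room temperature.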
# [15] = molecular target: Cellular tumor antigen p53 (Homo sapiens) (UniProt P04637); experiment: TOX21_p53_BLA_p3_ratio: Tox21 HCT-116 p53 Agonism Beta-lactamase Assay, Ratio, Phase 3 (AID 2283596; active = hit-call score of the fitted dose curve at least 0.9, where 1 is the maximum)
# Procedure, shortened: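 HCT116 p53-bla cells (4000/well) given compound in DMSO (217-fold dilution) after 5 h, incubated 16 h at 37C. CCF4-AM substrate 2 h at room temperature; 460/530 nm emission ratio, gain fitted against DMSO.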
# [16] = read-out: X-box binding protein 1 (XBP1), XBP1 (gene 7494); experiment: LTEA_HepaRG_XBP1: Life Technologies and Expression Analysis (LTEA) Assay for X-box binding protein 1 (XBP1) using HepaRG (AID 2283540); conditions: mRNA level, 48 h; actives raise or lower the signal
# Procedure, shortened: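 Human HepaRG monolayers receive test chemical for 48 h across an eight-point half-log series starting at 100 uM. XBP1 mRNA gain or loss is scored against DMSO by qRT-PCR.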
# [17] = ATG_XTT_Cytotoxicity: Cytotoxicity Assessment in the Attagene TRANS-FACTORIAL HepG2 Assay (AID 2283584; active = hit-call score of the fitted dose curve at least 0.9, where 1 is the maximum)
# Procedure, shortened: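 Transfect HepG2 with GAL4-UAS reporter units, dose compound, incubate 24 h, then measure viable cell number by XTT. Fit concentration response against DMSO baseline.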
# [18] = read-out: Transforming Growth Factor (TGFB1), TGFB1 (gene 7040); experiment: LTEA_HepaRG_TGFB1: Life Technologies and Expression Analysis (LTEA) Assay for Transforming Growth Factor (TGFB1) Transporter using HepaRG (AID 2283533); conditions: mRNA level, 48 h; actives raise or lower the signal
# Procedure, shortened: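 Expression change of TGFB1 in human HepaRG cells is measured after a 48 h chemical exposure, up to 100 uM in 0.5% DMSO vehicle. Curves are fitted in both directions relative to the DMSO baseline.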
# Cellular tumor antigen p53 (Homo sapiens), sequence (P04637 whole entry, looked up): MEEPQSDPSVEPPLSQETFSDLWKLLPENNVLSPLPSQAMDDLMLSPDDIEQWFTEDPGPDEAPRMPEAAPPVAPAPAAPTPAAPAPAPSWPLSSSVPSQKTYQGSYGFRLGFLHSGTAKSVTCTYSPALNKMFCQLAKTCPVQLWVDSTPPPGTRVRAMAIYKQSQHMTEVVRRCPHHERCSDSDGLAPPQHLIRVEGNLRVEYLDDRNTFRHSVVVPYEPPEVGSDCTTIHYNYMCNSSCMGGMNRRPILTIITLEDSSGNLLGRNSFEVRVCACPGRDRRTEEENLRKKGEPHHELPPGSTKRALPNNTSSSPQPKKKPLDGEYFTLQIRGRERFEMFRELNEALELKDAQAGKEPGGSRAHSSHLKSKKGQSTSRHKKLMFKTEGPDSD
# Nuclear factor erythroid 2-related factor 2 (Homo sapiens), sequence (Q16236 whole entry, looked up): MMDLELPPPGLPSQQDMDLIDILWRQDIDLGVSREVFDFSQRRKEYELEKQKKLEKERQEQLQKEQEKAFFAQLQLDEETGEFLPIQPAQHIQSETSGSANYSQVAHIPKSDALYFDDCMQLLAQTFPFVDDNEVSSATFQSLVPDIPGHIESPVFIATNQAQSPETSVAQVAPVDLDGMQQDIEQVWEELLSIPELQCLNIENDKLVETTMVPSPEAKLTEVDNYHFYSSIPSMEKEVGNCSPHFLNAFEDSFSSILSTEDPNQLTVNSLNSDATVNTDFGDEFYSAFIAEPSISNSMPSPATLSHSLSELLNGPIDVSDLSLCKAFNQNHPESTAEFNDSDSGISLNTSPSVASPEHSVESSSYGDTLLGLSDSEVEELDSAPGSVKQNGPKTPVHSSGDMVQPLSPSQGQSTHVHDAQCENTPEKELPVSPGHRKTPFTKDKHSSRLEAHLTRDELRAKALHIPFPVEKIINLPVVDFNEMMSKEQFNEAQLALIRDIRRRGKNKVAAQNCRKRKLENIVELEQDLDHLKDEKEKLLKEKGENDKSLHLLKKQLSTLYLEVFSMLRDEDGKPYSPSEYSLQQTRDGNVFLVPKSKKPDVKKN
# Signal transducer and activator of transcription 3 (Homo sapiens), sequence (P40763 whole entry, looked up): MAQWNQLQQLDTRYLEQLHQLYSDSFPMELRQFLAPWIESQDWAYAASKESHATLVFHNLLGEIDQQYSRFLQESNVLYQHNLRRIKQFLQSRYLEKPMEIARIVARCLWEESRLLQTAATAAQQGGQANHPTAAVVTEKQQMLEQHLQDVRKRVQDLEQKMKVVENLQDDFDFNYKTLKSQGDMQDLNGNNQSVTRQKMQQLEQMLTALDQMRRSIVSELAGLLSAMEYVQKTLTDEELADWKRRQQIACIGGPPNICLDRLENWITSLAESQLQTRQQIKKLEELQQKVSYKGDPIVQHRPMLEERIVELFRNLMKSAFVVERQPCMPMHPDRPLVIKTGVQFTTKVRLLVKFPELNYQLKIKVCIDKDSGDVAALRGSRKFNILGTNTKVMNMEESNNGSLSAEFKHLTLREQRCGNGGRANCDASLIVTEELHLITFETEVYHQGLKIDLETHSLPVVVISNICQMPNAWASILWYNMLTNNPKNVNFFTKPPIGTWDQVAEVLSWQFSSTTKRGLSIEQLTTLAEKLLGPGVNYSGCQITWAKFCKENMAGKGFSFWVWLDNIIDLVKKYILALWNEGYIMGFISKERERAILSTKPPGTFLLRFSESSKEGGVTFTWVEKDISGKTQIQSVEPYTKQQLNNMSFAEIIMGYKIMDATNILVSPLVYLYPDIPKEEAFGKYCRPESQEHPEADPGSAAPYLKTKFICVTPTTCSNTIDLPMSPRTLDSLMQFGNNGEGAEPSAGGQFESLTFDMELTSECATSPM
compound,measurement,setting,value
CSC1=N[C@@](C)(c2ccccc2)C(=O)N1Nc1ccccc1,AC50,[1],68.6 µM (active)
same,AC50,[2],9.92 µM (active)
same,AC50,[3],35.7 µM (active)
same,AC50,[4],34.9 µM (active)
same,AC50,[5],29.7 µM (active)
same,outcome,"TIMP1, TIMP1 (gene 7076)",inactive
same,outcome,[6],inactive
same,AC50,[7],71.4 µM (active)
same,AC50,[8],28.4 µM (active)
same,AC50,[9],32.1 µM (active)
same,AC50,[10],33.2 µM (active)
same,AC50,[11],32.4 µM (active)
same,outcome,[12],inactive
same,outcome,[13],inactive
same,outcome,[14],inactive
same,outcome,[15],inactive
N#CSCSC#N,outcome,[1],inactive
same,outcome,[2],inactive
same,outcome,[3],inactive
same,outcome,[4],inactive
same,outcome,[5],inactive
same,outcome,"TIMP1, TIMP1 (gene 7076)",inactive
same,outcome,[6],inactive
same,AC50,[7],50 µM (active)
same,outcome,[8],inactive
same,outcome,[9],inactive
same,outcome,[10],inactive
same,outcome,[16],inactive
same,AC50,[12],54.8 µM (active) and 70.4 µM (active)
same,AC50,[13],19 µM (active) and 15.5 µM (active)
same,AC50,[14],60.7 µM (active) and 78.2 µM (active)
same,AC50,[15],14.9 µM (active) and 8.68 µM (active)
CCCCOC(=O)[C@@H](C)Oc1ccc(Oc2ccc(C#N)cc2F)cc1,outcome,[1],inactive
same,outcome,[2],inactive
same,outcome,[3],inactive
same,outcome,[4],inactive
same,outcome,[5],inactive
same,outcome,"TIMP1, TIMP1 (gene 7076)",inactive
same,outcome,[6],inactive
same,outcome,[7],inactive
same,outcome,[8],inactive
same,AC50,[9],49.8 µM (active)
same,outcome,[10],inactive
same,outcome,[16],inactive
same,outcome,[12],inactive
same,outcome,[13],inactive
CCC(=O)Nc1ccc(Cl)c(Cl)c1,AC50,[1],32.2 µM (active)
same,outcome,[2],inactive
same,outcome,[3],inactive
same,outcome,[4],inactive
same,outcome,[5],inactive
same,outcome,"TIMP1, TIMP1 (gene 7076)",inactive
same,outcome,[6],inactive
same,outcome,[7],inactive
same,outcome,[8],inactive
same,AC50,[9],26.7 µM (active)
same,outcome,[10],inactive
same,outcome,[17],inactive
same,outcome,[12],inactive
same,AC50,[13],88 µM (active)
same,outcome,[13],inactive
same,outcome,[14],inactive
same,AC50,[15],72.7 µM (active)
same,outcome,[15],inactive
CN1COCN(Cc2cnc(Cl)s2)C1=N[N+](=O)[O-],outcome,[1],inactive
same,outcome,[2],inactive
same,outcome,[3],inactive
same,outcome,[4],inactive
same,outcome,[5],inactive
same,outcome,[18],inactive
same,outcome,"TIMP1, TIMP1 (gene 7076)",inactive
same,outcome,[6],inactive
same,outcome,[7],inactive
same,outcome,[8],inactive
same,outcome,[9],inactive
same,outcome,[10],inactive
same,outcome,[13],inactive
same,outcome,[14],inactive
COc1cccc(C(=O)NN(C(=O)c2cc(C)cc(C)c2)C(C)(C)C)c1C,outcome,[1],inactive
same,AC50,[2],5.4 µM (active)
same,outcome,[3],inactive
same,AC50,[4],32.5 µM (active)
same,outcome,[5],inactive
same,outcome,[18],inactive
same,outcome,"TIMP1, TIMP1 (gene 7076)",inactive
same,outcome,[6],inactive
same,AC50,[7],12.2 µM (active)
same,outcome,[8],inactive
same,AC50,[9],2.32 µM (active)
same,outcome,[10],inactive
same,outcome,[11],inactive
same,outcome,[12],inactive
same,outcome,[13],inactive
same,outcome,[14],inactive
CCOP(=S)(OCC)Oc1cc(C)nc(C(C)C)n1,outcome,[1],inactive
same,outcome,[2],inactive
same,outcome,[3],inactive
same,outcome,[4],inactive
same,outcome,[5],inactive
same,outcome,"TIMP1, TIMP1 (gene 7076)",inactive
same,outcome,[6],inactive
same,AC50,[7],73.3 µM (active)
same,outcome,[8],inactive
same,AC50,[9],10.5 µM (active)
same,outcome,[10],inactive
same,outcome,[12],inactive
same,outcome,[13],inactive
same,AC50,[14],49.5 µM (active)
same,outcome,[14],inactive
same,AC50,[15],67.9 µM (active)
same,outcome,[15],inactive
